Screening data deposited in PubChem by several laboratories.
CTSL1 counter – Fasciola hepatica cathepsin L1 inhibitors, primary screen, counter-screen for PFM18AAP inhibitor project, biochemical, QFRET, fluorogenic peptide substrate | recombinant F. hepatica cathepsin L1, Z-Leu-Arg-MCA fluorescence | 300,000 tested, 0.49% active | inhibition, % at 5.96 µM;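 active = inhibition above the mean of all tested compounds plus 3 SD, set per screening campaign, cut at about 17% in these data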
Calb FLC – C. albicans growth inhibition with fluconazole, primary screen, CaCi-2 strain, Alamar Blue fluorescence | C. albicans CaCi-2 (fluconazole-resistant clinical isolate) + fluconazole, 48 h | growth inhibition, % (no concentration beside the values) | 300,000 tested, 0.57% active;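 active = growth inhibition above about 58% in most replicates, limit read from the data, passing the limit was not always enough; inconclusive = exactly half the replicates above a set limit; inactive = most replicates below a set limit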;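 note: all wells also contain fluconazole at 8 µg/ml as a sub-toxic cotreatment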
Rin1-Abl PPI inh – inhibitors of Rin1-Abl protein binding, primary screen, biochemical, TR-FRET | Tyrosine-protein kinase ABL1 (Homo sapiens) + Ras and Rab interactor 1 (Homo sapiens), … | inhibition, % at 7.35 µM | 360,000 tested, 0.4% active | AID 588664, 2011; in the data active = inhibition above about 5%, passing the limit was not always enough
Target sequence (P00519 whole entry, looked up): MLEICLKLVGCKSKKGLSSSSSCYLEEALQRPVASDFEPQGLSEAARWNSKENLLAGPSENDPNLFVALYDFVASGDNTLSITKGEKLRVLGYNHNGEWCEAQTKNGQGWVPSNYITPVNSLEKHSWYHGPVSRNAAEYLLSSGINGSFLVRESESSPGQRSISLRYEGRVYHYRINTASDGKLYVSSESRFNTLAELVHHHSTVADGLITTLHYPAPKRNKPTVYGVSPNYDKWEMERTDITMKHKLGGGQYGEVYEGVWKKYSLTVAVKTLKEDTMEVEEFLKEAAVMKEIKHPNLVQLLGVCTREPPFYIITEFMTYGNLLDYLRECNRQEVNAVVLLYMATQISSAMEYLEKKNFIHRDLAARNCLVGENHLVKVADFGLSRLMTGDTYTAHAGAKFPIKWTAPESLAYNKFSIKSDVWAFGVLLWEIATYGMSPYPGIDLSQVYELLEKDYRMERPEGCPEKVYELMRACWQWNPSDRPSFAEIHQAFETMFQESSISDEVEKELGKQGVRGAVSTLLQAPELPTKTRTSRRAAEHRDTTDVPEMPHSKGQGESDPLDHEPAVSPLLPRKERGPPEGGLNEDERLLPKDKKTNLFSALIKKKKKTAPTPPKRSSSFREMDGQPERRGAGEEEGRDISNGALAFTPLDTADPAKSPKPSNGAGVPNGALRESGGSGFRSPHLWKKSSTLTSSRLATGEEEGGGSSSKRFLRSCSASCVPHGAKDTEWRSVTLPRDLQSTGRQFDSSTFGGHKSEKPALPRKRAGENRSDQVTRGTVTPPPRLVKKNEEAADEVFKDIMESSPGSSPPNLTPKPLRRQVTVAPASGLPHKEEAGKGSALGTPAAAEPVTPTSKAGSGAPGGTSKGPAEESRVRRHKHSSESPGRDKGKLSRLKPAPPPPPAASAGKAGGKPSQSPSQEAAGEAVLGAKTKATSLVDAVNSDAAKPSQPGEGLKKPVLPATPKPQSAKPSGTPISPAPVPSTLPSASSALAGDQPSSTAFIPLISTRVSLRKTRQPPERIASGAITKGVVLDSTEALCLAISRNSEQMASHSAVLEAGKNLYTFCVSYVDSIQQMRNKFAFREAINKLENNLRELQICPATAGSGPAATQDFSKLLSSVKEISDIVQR
Target sequence (Q13671 whole entry, looked up): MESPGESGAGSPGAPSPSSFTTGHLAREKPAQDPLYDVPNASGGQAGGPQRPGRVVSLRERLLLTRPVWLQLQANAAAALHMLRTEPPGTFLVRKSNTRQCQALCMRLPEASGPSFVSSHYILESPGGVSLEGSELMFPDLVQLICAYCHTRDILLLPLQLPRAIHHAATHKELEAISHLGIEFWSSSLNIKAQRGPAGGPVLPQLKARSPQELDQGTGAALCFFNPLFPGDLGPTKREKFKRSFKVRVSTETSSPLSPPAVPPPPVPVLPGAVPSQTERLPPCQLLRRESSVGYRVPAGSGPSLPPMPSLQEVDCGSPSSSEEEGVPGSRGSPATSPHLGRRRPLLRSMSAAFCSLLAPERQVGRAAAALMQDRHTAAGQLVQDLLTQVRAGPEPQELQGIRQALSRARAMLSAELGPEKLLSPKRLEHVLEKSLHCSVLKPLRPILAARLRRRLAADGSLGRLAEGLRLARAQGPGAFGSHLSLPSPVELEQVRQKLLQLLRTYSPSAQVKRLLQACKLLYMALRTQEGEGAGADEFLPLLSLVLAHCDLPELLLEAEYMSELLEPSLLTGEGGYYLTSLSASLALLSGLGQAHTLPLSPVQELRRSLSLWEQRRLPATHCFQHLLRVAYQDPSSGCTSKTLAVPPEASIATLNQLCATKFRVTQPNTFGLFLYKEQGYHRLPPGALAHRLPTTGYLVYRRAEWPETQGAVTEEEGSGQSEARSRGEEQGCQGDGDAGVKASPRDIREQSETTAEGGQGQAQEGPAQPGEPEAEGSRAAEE
M18AAP inhibitor – PfM18AAP inhibitors, malaria aminopeptidase, primary screen, biochemical, QFRET, recombinant enzyme; H-Glu-NHMec fluorogenic cleavage; 290,000 tested, 1.2% active; AID 1822, 2009; inhibition, % at 7.35 µM;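 active = inhibition above the campaign mean inhibition over all tested compounds plus 3 SD, cut at about 28% in these data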
Rin1-Abl confirm – Rin1-Abl binding inhibitor retest, confirmation, biochemical, TR-FRET | shares compounds with Rin1-Abl PPI inh | purified proteins | inhibition, % at 7.35 µM | 1,300 tested, 49% active | AID 602124, 2011
GFP quench-1 – GFP fluorescence inhibitors and quenchers, artefact control for Rin1-Abl interaction inhibitor project, biochemical; shares compounds with Rin1-Abl PPI inh; inhibition, % at 6.75 µM; 1,300 tested, 8.5% active; inhibitors/quenchers counterscreen;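 note: ABL1-eGFP fusion protein alone without its partner RIN1-SBP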
GFP quench DR – GFP fluorescence inhibitors and quenchers, dose response, artefact control for Rin1-Abl interaction inhibitor project, biochemical. shares compounds with Rin1-Abl PPI inh. GFP fluorescence interference/quenching counterscreen. IC50, µM. 230 tested, under 10 active; call rule not given here;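 note: ABL1-eGFP fusion protein alone without its RIN1 binding partner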
GFP quench-2 – GFP fluorescence inhibitors and quenchers, late-stage follow-up, artefact control for Rin1-Abl interaction inhibitor project, biochemical, dose response. shares compounds with Rin1-Abl PPI inh. GFP fluorescence quenching counterscreen. IC50, µM. 25 tested, under 10 active; call rule not given here
A number is an active result; . = inactive; ? = inconclusive; / = not tested or not shown. Shown are actives, neighbours in structure and some others; about 2.1% of the full set was active somewhere. Cut-off read from the data, not from the text of the source, unless noted: active = inhibition above about 6.5%; inactive = the rest.

SMILES	CTSL1 counter	Calb FLC	Rin1-Abl PPI inh	M18AAP inhibitor	Rin1-Abl confirm	GFP quench-1	others
COc1ccc(CNC(=O)CCSCc2ccccc2Cl)c(OC)c1	.	.	.	.	/	/
CCCCN1C(=O)N(C)C2NC(=O)NC21 (centres undefined)	.	.	66.1	.	75.5	.	GFP quench DR=.
Cn1c(=O)c2c(nc(SCCCC#N)n2Cc2c(F)cccc2Cl)n(C)c1=O	.	.	7.2	.	9.2	.
O=C(COc1ccccc1Cl)NCCNC(=O)c1ccccn1	.	.	.	.	/	/
O=C(NCCCO)c1ccc2nc(-c3ccco3)c(-c3ccco3)nc2c1	/	/	11.2	28.5	.	11.4
O=C1N/C(=N/S(=O)(=O)Cc2ccccc2)S/C1=C/c1ccc2c(c1)OCO2	.	.	.	.	/	/
Cc1ccc(C2=NOC(C)(c3nnc(-c4ccncc4)o3)C2)cc1 (centres undefined)	.	.	15.5	/	.	.
O=c1[nH]c(-c2ccccn2)nc2ccccc12	.	.	.	.	/	/
COc1ccc(S(=O)(=O)N2CCCC2)c(Cl)c1Cl	.	.	9.9	.	.	.
Cc1ccc2nc(/C(C#N)=C/c3ccccc3C(=O)O)[nH]c2c1	.	.	.	.	/	/
Cc1[nH]c2ccccc2c1C(=O)COC(=O)Cn1cnc2ccccc21	.	.	.	.	/	/
Cc1ccccc1CSCC(=O)N/N=C/c1cccs1	.	.	.	.	/	/
CCCCN1C(=O)NC2NC(=O)NC21 (centres undefined)	.	.	96.7	.	98.7	.	GFP quench DR=.
Cc1ccn2cc(C(=O)N3CCN(c4cnn(-c5ccccc5)c(=O)c4Cl)CC3)nc2c1	/	/	.	/	/	/
Cc1ccc(-n2c(SCC(N)=O)nnc2-c2cccnc2)c(C)c1	.	.	.	.	/	/
O=C(CC1SC(=Nc2ccc(O)cc2)NC1=O)Nc1ccccc1 (centres undefined)	.	.	.	.	/	/
COc1ccc(C2N(C(=O)c3ccccc3)CCN2C(=O)c2ccc(C)cc2)cc1 (centres undefined)	.	.	.	.	/	/
CC(C)(C)OC(=O)N[C@@H](Cc1ccccc1)c1nnc(SCC(N)=O)o1	.	.	.	.	/	/
COC(=O)C(C(=O)OC)N1C(=O)CCC1=O	.	.	.	.	/	/
Cc1ccc(C(C(=O)NCC2CCCO2)N(C(=O)c2snc(C(N)=O)c2N)c2ccc3c(c2)OCCO3)cc1 (centres undefined)	.	.	13	.	14	.
Cc1ccc(N2CC(C(=O)N3CCC(c4nc5ccccc5[nH]4)CC3)CC2=O)cc1C (centres undefined)	.	.	.	/	/	/
CC1CCC2C(=O)N(c3cccc(OS(=O)(=O)c4ccccc4)c3)C(=O)C2C1 (centres undefined)	.	.	.	.	/	/
COc1cccc(NC(=S)N/N=C2/CCCCc3ccccc32)c1	/	.	.	.	/	/
COc1ccccc1-n1c(-c2ccc(Cl)cc2)c[nH]c1=S	.	.	7.5	.	.	.
COc1cc(OC)c(C(=O)Nc2cccc3ccccc23)cc1OC	.	.	.	.	/	/
SMILES	CTSL1 counter	Calb FLC	Rin1-Abl PPI inh	M18AAP inhibitor	Rin1-Abl confirm	GFP quench-1	others
Cc1nnc(SCCOc2ccccc2)s1	.	.	11.2	.	7.9	.
N#CCCN(C(=O)COC(=O)c1ccc2c(=O)n3c(nc2c1)CCC3)c1ccccc1	.	.	12.0	.	.	.
C=CC(=O)NC(NC(=O)C=C)c1ccccc1F	.	.	.	.	/	/
Cc1[nH]n(-c2cccc3ccccc23)c(=O)c1/C=N/c1sc2c(c1C#N)CCC2	.	.	.	.	/	/
COc1cc(CN2CCCN(C)CC2)cc([N+](=O)[O-])c1O	.	.	.	.	/	/
Cc1ccc(S(=O)(=O)N2CC=C(C(=O)NC3CCCC3)CC2)cc1	.	.	9.4	.	.	.
O=C(O)CCCn1c(O)c(C=C2N=c3ccccc3=N2)sc1=S	.	.	.	.	/	/
CSc1ccc(CN2CCC(n3nccc3NC(=O)C3CCOC3)CC2)cc1 (centres undefined)	.	.	.	.	/	/
Cc1ccc(C)c(S(=O)(=O)N2CCN(C(=O)c3cccn3C)CC2)c1	.	.	.	/	/	/
Cc1ccc(NC(=O)C(c2ccc(Cl)cc2Cl)N2CCCC2)cc1 (centres undefined)	.	.	.	.	/	/
Cc1cc(C)nc(SCC(=O)Nc2ccc(S(=O)(=O)N3CCCCC3)cc2)n1	.	.	6.3	.	.	.
CC1CCCCN1S(=O)(=O)c1ccc(C(=O)Nc2nnc(C3=COCCO3)o2)cc1 (centres undefined)	.	.	7.8	.	.	.
Cc1ccc(C(C[N+](=O)[O-])c2c(C)[nH]n(-c3ccccc3)c2=O)cc1 (centres undefined)	30.9	.	6.0	.	.	.
CC(=O)Nc1ccc(S(=O)(=O)N2CCC(C(=O)NCCC(=O)Nc3nccs3)CC2)cc1	.	/	11	.	.	.
COc1ccc(CCNc2cc(=O)[nH]c(N)n2)cc1	.	.	23.9	.	52.2	.	GFP quench DR=.;GFP quench-2=.
CCOC(=O)NC(=O)COC(=O)CCCc1nc2ccccc2s1	.	.	5.4	.	.	.
Nc1c(C(=O)CSc2nc(-c3ccccc3)cs2)c(=O)[nH]c(=O)n1C1CC1	/	/	.	/	/	/
CNC(=O)C[C@H]1C(=O)N(Cc2ccccc2)C[C@@H]1Cc1ccccc1	/	/	8.2	/	.	.
Cc1ccc(NC(=O)CCCCCC2NC(=O)NC2C)cc1 (centres undefined)	.	.	87.7	.	90.8	.	GFP quench DR=.
CCOC(=O)CCCCC(=O)c1[nH]c(=O)[nH]c1CSCCO	.	.	78.4	.	82.0	.	GFP quench DR=.
COc1ccc(CCNC(=O)c2c(N)no[n+]2[O-])cc1OC	.	.	6.6	.	.	.
O=C(CC1SCCNC1=O)Nc1ccc(F)c(Cl)c1 (centres undefined)	.	.	20.7	.	20.8	.	GFP quench DR=.
COc1ccc(CCNc2ccc([N+](=O)[O-])cn2)cc1	/	.	.	.	/	/
CCCCOc1ccc(C(=O)N=c2sccn2C)cc1OC	.	.	19.9	.	12.4	.
COc1cc(CNn2cn[nH]c2=S)cc(Cl)c1OCc1ccccc1	.	.	.	.	/	/
CCOc1ccccc1NCc1nnc(-c2ccccc2)o1	.	.	.	.	/	/
CSc1nnc(C(C)(C)C)c(=O)n1/N=C/c1ccccc1	.	.	.	.	/	/
Cc1cc(N2CCOCC2)nc(SCC(=O)c2ccc(Cl)cc2)n1	.	.	15.2	.	14.6	.
